# Source: PubChem BioAssay (NCATS)
# Where “and” joins values, the source holds several entries; their conditions need not be identical. Equal values may be shown once. A number with no mark means an inactive call. Results filed as inconclusive are left out. Entries that show only a call come without a potency. More than one record can exist for a structure, and the calls need not agree. Calls of active or inactive are those of the source. Unless noted, calls follow the shape of the dose curve; as a rule, active = well fitted curve in the direction sought with a large enough effect; inconclusive = small, poorly fitted or top-dose-only effect, or another doubt; inactive = no such curve, though single readings can be large; an effect the other way counts as inactive or inconclusive.
# How the values were obtained:
# [1] = qHTS assay for environmental chemicals that activate the Aryl hydrocarbon Receptor (AhR) signaling pathway (AID 651777); details: 1A2-DRE human hepatoma cells, luciferase, 24 h; hits give high values; also: nearly all actives have a fitted effect of over 15% in size
# Procedure, shortened: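 Measured luciferase activity, read 30 min after One-Glo addition at room temperature, from human hepatoma cells bearing a dioxin response element–CYP1A2 promoter reporter and exposed to compound for 24 hr at 37 C.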
# [2] = molecular target: Peroxisome proliferator-activated receptor alpha (Homo sapiens) (UniProt Q07869); assay: qHTS assay for small molecule agonists of the peroxisome proliferator-activated receptor alpha (PPARalpha) signaling pathway (AID 651778); details: PathHunter PPARalpha complementation, chemiluminescence, 6 h; max response: hits give high values
# Sequence of Peroxisome proliferator-activated receptor alpha (Homo sapiens) (Q07869 whole entry, looked up): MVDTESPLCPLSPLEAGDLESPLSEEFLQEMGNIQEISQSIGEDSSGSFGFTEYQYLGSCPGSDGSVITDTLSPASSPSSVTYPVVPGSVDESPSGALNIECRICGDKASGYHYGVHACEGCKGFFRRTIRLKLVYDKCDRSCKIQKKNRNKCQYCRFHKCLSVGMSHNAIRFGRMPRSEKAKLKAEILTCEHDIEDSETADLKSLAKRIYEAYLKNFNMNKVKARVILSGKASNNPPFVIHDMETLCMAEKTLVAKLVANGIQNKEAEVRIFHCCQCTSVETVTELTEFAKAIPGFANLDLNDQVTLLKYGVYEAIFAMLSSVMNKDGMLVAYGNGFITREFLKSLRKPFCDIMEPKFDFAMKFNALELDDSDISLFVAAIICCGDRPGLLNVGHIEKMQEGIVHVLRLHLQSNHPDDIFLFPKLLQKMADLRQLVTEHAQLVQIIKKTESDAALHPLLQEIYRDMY
# Procedure, shortened: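 Cells plated at 2,000/well and held overnight at 37 C, 5% CO2, then compound added by pin tool for 6 hr; after PathHunter detection reagent and 60 min at room temperature, chemiluminescence from enzyme complementation was read.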
# [3] = qHTS assay for small molecule agonists of the antioxidant response element (ARE) signaling pathway measured by Nrf2-dependant transcriptional activity (AID 720636; active = well fitted curve in the direction sought with a large enough effect in the repeat runs; an effect the other way counts as inactive or inconclusive;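 also: HepG2 cells with an ARE-driven luciferase reporter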); details: ARE-luc HepG2, Nrf2 luciferase reporter, 16 h; series mostly up to 92.4 µM
# Procedure, shortened: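 In HepG2 cells engineered with an Nrf2-responsive luciferase gene, ARE induction was quantified as luminescence after 16 hr compound treatment at 37 C.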
# [4] = qHTS assay for small molecule antagonists of the retinoid-related orphan receptor gamma (ROR-gamma) signaling pathway - cell viability counter screen (AID 720652; active = well fitted curve in the direction sought with a large enough effect in the repeat runs; an effect the other way counts as inactive or inconclusive;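 also: compound exposure lasted 16 hr before ATP read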; also: potency is read from the fitted curve at half-maximal effect); details: RORgamma reporter cell line viability counter screen; series mostly up to 92.2 µM
# Procedure, shortened: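 Steps: seed CHO cells bearing TET-inducible ROR and ROR response element-luciferase; rest 5 hr at 37 C; add compound, then doxycycline; incubate 16 hr; add CellTiter-Glo and read luminescence as ATP-based viability.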
# [5] = qHTS assay for small molecule agonists of the antioxidant response element (ARE) signaling pathway measured by Nrf2-dependant transcriptional activity - cell viability counter screen (AID 720653; active = well fitted curve in the direction sought with a large enough effect in the repeat runs; an effect the other way counts as inactive or inconclusive; also: potency is read from the fitted curve at half-maximal effect); details: ARE-bla HepG2 viability, CellTiter-Glo ATP luminescence, 16 h; max response: hits give low values
# Procedure, shortened: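 ARE-bla HepG2 cells (2,000/well) rested 5 hrs at 37C/5% CO2, then exposed to compounds in DMSO for 16 hrs. Viability was read in the same wells as intracellular ATP by luminescence, 30 min at room temperature after reagent addition.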
# [6] = qHTS Assay for Identifying Gametocytocidal Compounds (AID 743244); also: potency is read from the fitted curve at half-maximal effect;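 as to max response: actives lower the fluorescent signal which means gametocytes are killed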; details: P. falciparum 3D7 stage III-V gametocytes, alamarBlue, 72 h; max response: hits give low values
# Procedure, shortened: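 Viability read-out was resazurin reduction (alamarBlue, 24 h) measured at Ex 525/Em 598 nm. Beforehand, late-stage (III-V) 3D7 P. falciparum gametocytes at 20,000 cells/well were incubated with compound 72 h at 37C under 5% CO2.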
# [7] = qHTS assay for cell viability of HEK293 cells (AID 743288); details: ATP luminescence (CellTiter-Glo), 18 h; max response: hits give low values; also: nearly all actives have a fitted effect of over 50% in size; also: potency is read from the fitted curve at half-maximal effect
# Procedure, shortened: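 Quantitative high-throughput screen: compounds were pinned onto parental HEK293 cells (2,000 per well) after a minimum 5 h settling at 37 C, incubated 18 h at 37 C, and intracellular ATP measured by luciferase luminescence.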
# [8] = qHTS assay for cell viability of the p53RE-bla HCT-116 cell line (AID 743292); details: p53RE-bla HCT-116 viability, ATP luminescence, 16 h; series mostly up to 95 µM; also: nearly all actives have a fitted effect of over 55% in size; also: potency is read from the fitted curve at half-maximal effect
# Procedure, shortened: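 Intracellular ATP of p53RE-bla HCT-116 cells measured by luciferase luminescence following 16 h compound incubation at 37 C; DMSO-only wells served as vehicle controls.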
# [9] = qHTS for compounds that reverse cellular toxicity of Amyloid beta (A-beta) peptide in yeast: LOPAC Validation Assay (AID 720559); details: yeast expressing A-beta; series mostly up to 46.1 µM
# Procedure, shortened: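 Activity is expressed relative to DMSO and an equimolar ferric chloride/clioquinol mix. Compounds were pinned into medium with A-beta-expressing yeast, grown 48 hr at 30 C, then read by absorbance at 600 nm.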
# [10] = qHTS for Activators of Parkin Expression: LOPAC Validation Assay (NLuc Reporter) (AID 720572); details: Parkin promoter NanoLuc reporter cells, luminescence, percent of positive control, DMSO as zero; series mostly up to 46.1 µM
# Procedure, shortened: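 Cells harboring the Parkin-promoter coincidence reporter were treated for 24 h at seven concentrations. NLuc output was measured sequentially after the FLuc channel and scaled between DMSO and positive control values.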
# [11] = qHTS for Activators of Parkin Expression: LOPAC Validation Assay (FLuc Reporter) (AID 720573); details: Cell line, PRKN promoter firefly luciferase reporter, vehicle wells = 0, positive control = 100%; series mostly up to 46.1 µM
# Procedure, shortened: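 A neuronal cell line harbouring FLuc and NLuc reporters behind the Parkin promoter was exposed to compounds for 24 h. Firefly luciferase signal, measured after 10 min with detection reagent, was scaled to DMSO and positive-control wells.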
# [12] = molecular target: T1, Hexokinase-4 (Homo sapiens) + Glucokinase regulatory protein (Homo sapiens) (UniProt P35557+Q14397); assay: qHTS assay for inhibitors of recombinant human GCK-GKRP interaction: Diaphorase-coupled assay (AID 743205); details: G6PDH/diaphorase resorufin fluorescence; series mostly up to 57.5 µM
# T1 sequence (P35557 whole entry, looked up): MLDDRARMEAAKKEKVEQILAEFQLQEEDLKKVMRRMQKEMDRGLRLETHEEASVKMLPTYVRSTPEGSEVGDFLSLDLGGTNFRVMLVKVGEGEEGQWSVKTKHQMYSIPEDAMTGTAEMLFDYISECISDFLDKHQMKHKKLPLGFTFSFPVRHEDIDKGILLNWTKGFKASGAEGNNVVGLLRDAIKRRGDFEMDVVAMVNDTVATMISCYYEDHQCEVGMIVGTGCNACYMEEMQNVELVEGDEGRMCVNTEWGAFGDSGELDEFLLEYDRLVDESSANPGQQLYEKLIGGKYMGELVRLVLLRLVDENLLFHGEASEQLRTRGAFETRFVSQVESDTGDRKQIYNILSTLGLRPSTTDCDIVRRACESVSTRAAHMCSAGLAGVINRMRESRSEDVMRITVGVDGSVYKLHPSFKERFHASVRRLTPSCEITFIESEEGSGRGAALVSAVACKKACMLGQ
# T1 sequence (Q14397 whole entry, looked up): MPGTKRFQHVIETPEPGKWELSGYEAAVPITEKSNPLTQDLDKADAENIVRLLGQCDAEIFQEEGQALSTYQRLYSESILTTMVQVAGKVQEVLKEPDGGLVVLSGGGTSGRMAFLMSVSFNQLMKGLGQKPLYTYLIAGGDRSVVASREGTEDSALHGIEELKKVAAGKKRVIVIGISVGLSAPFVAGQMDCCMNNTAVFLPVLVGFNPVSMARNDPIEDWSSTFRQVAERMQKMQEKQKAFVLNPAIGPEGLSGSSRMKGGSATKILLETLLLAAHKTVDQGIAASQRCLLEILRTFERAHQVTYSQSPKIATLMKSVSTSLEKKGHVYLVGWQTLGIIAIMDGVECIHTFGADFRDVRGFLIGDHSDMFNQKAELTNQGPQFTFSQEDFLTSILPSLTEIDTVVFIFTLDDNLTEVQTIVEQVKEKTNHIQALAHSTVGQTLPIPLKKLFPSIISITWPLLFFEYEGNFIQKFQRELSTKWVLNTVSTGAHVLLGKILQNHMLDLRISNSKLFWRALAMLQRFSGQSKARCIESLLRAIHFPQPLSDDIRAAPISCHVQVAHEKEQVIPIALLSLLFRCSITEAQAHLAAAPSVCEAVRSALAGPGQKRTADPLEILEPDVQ
# Procedure, shortened: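 Inhibitors of the GCK–GKRP complex relieve GKRP suppression of GCK, detected through a G6PDH–diaphorase cascade reducing resazurin. Human GST-GCK and FLAG-GKRP are used at 10 nM with 5 mM glucose and 0.4 mM ATP.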
# [13] = molecular target: T1, Hexokinase-4 (Homo sapiens) + Glucokinase regulatory protein (Homo sapiens); assay: qHTS assay for inhibitors of recombinant human GCK-GKRP interaction: ADP-Glo assay (AID 743206); details: ADP-Glo luminescence, 60 min, 0% = vehicle-only wells with enzyme present; series mostly up to 76.9 µM
# Procedure, shortened: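 Pin-transferred compounds meet a 15 nM GST-GCK/15 nM FLAG-GKRP/2 uM S6P mix (dispense concentrations). ATP is then added to 0.4 mM final with 5 mM glucose, and the reaction runs 60 min at room temperature. ADP is quantified luminescently.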
# [14] = molecular target: T1, Hexokinase-4 (Homo sapiens) + Glucokinase regulatory protein (Homo sapiens); assay: qHTS assay for inhibitors of recombinant human GCK-GKRP interaction: HTRF assay (AID 743207); details: recombinant GCK-GKRP HTRF binding, 60 min, with sorbitol-6-phosphate; series mostly up to 57.5 µM
# Procedure, shortened: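 Steps: dispense GCK–GKRP complex (5 nM each, GST- and FLAG-tagged) with 2 uM S6P; pin in compounds; add XL665/Eu-cryptate-labelled antibodies; incubate 60 min at room temperature; read time-resolved FRET at 665 and 615 nm.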
# [15] = molecular target: Tyrosine-protein kinase Yes (Homo sapiens) (UniProt P07947); assay: qHTS for small molecule inhibitors of Yes1 kinase: Primary Screen (AID 686947); details: Yes1 kinase biochemical qHTS inhibition; series mostly up to 76.9 µM; also: nearly all actives have a fitted effect of over 60% in size
# Sequence of Tyrosine-protein kinase Yes (Homo sapiens) (P07947 whole entry, looked up): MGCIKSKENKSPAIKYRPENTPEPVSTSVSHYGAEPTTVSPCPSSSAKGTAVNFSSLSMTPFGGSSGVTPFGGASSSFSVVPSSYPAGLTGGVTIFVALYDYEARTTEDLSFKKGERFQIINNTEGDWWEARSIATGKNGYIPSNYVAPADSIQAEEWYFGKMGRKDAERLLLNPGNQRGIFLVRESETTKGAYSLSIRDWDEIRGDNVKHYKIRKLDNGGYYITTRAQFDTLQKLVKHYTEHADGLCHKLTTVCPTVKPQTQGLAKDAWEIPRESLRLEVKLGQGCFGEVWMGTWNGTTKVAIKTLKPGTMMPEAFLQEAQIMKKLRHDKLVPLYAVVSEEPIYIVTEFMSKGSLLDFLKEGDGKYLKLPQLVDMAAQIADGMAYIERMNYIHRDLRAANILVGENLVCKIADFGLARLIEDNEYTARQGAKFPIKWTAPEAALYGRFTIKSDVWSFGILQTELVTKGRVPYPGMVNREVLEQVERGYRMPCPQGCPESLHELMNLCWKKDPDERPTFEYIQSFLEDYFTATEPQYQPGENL
# Procedure, shortened: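 ADP-Glo luminescence reports ADP formed by 4 nM Yes1 phosphorylating poly(E4Y) (0.3 mg/mL) with 0.1 mM ATP for 60 min at room temperature, following 20 min compound preincubation; normalised between DMSO wells with and without enzyme.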
# [16] = qHTS for small molecule inhibitors of Yes1 kinase: Counter Assay (AID 686950); details: series mostly up to 76.9 µM;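 also: no kinase present so only ADP-Glo detection of a fixed ADP amount is tested; luminescence from ADP-Glo reporting ADP in a fixed ATP and ADP mixture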
# Procedure, shortened: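 Measuring interference with ADP-Glo, the assay ran 60 min at room temperature on an ATP/ADP mix lacking enzyme. Values were normalized to ATP-plus-ADP (maximum) and ATP-only (minimum) DMSO controls.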
# [17] = molecular target: Arylsulfatase A (Homo sapiens) (UniProt P15289); assay: qHTS screen for enhancers of Arylsulfatase A (ASA1): LOPAC Validation Assay (AID 720538); details: ASA enzyme activity, LOPAC qHTS enhancer assay; series mostly up to 57.5 µM
# Sequence of Arylsulfatase A (Homo sapiens) (P15289 whole entry, looked up): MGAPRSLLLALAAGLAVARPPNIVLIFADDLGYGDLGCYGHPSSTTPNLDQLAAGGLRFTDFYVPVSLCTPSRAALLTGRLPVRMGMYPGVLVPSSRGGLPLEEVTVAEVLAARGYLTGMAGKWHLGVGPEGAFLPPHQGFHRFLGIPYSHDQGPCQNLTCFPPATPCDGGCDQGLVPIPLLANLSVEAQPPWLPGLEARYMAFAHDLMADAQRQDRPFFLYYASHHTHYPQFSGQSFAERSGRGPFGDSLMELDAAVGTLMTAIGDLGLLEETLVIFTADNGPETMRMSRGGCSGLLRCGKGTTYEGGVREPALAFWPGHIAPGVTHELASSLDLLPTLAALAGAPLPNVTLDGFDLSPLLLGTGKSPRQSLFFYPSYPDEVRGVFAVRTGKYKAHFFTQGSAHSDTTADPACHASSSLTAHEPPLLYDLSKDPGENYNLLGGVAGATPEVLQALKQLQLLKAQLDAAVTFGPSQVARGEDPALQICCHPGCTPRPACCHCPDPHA
# Procedure, shortened: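 First, ASA-I179S fibroblasts from an MLD patient adhered for 6 hrs. Next, compounds were added for 48h. Then pNCS substrate (0.5mM final) with lysis buffer reacted 14h at room temperature before NaOH stop and fluorescence measurement.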
smiles,measurement,setting,value
O=C(O)c1cc(=O)[nH]c(=O)[nH]1,activation,[1],0.283%
same,max response,[2],-0.877%
same,outcome,[3],inactive
same,Potency,[4],inactive
same,max response,[5],16.2%
same,max response,[6],-0.993%
same,max response,[7],-10.9%
same,Potency,[8],inactive
Nc1nc(N)c2nc(CNc3ccc(C(=O)NC(CCC(=O)O)C(=O)O)cc3)cnc2n1 (stereo not given),activation,[1],-4.32%
same,max response,[2],-1.16%
same,outcome,[9],inactive
same,outcome,[10],inactive
same,outcome,[11],inactive
same,outcome,[3],inactive
same,outcome,[12],inactive
same,outcome,[13],inactive
same,outcome,[14],inactive
same,Potency,[8],89.1 nM (active)
COc1cc([C@@H]2c3cc4c(cc3[C@H](O)[C@H]3COC(=O)[C@H]23)OCO4)cc(OC)c1OC,outcome,[15],inactive
same,outcome,[16],inactive
COc1cc2ncnc(Nc3cccc(Cl)c3)c2cc1OC,outcome,[17],inactive
same,outcome,[9],inactive
same,outcome,[10],inactive
same,outcome,[11],inactive
same,outcome,[12],inactive
same,outcome,[13],inactive
same,outcome,[14],inactive
Cc1nnc(NS(=O)(=O)c2ccc(N)cc2)s1,activation,[1],-0.461%
same,max response,[2],6.59%
same,outcome,[3],inactive
same,Potency,[4],inactive
same,max response,[5],4.88%
same,max response,[7],0.46%
same,Potency,[8],inactive
CN(C)c1ccc(C(=C2C=CC(=[N+](C)C)C=C2)c2ccc(N(C)C)cc2)cc1,activation,[1],-11.2% and -3.03%
same,max response,[2],-11.8% and -11.3%
same,outcome,[3],inactive
same,Potency,[4],10.6 µM (active)
same,Potency,[5],25.1 µM (active) and 12.6 µM (active)
same,Potency,[6],7.08 µM (active)
same,Potency,[7],14.1 µM (active) and 11.2 µM (active)
same,Potency,[8],25.1 µM (active) and 35.5 µM (active)
Cc1c(-c2ccc(O)cc2)n(Cc2ccc(OCCN3CCCCCC3)cc2)c2ccc(O)cc12,outcome,[15],inactive
same,outcome,[16],inactive
CC[C@H](C)C(=O)O[C@H]1C[C@@H](C)C=C2C=C[C@H](C)[C@H](CC[C@@H]3C[C@@H](O)CC(=O)O3)[C@H]21,activation,[1],-1.02%
same,max response,[2],1.65%
same,outcome,[3],inactive
same,max response,[5],-3.79%
same,max response,[6],4.74%
same,max response,[7],-9.34%
same,Potency,[8],inactive
CNC(=O)c1cc(Oc2ccc(NC(=O)Nc3ccc(Cl)c(C(F)(F)F)c3)cc2)ccn1,outcome,[16],inactive
CC(=O)[C@H]1CC[C@H]2[C@@H]3CCC4=CC(=O)CC[C@]4(C)[C@H]3CC[C@]12C,activation,[1],0.0693% and 1.75% and -2.26%
same,max response,[2],1.94% and -2.09% and -1.65%
same,outcome,[9],inactive
same,outcome,[10],inactive
same,outcome,[11],inactive
same,outcome,[3],inactive
same,max response,[5],-18% and -11.7% and -23.6%
same,outcome,[12],inactive
same,outcome,[13],inactive
same,outcome,[14],inactive
same,Potency,[7],44.7 µM (active)
same,max response,[7],-28%
same,Potency,[8],inactive
C[C@]12C=CC(=O)C=C1CC[C@@H]1[C@@H]2C(=O)C[C@@]2(C)[C@H]1CC[C@]2(O)C(=O)CO,activation,[1],-0.111%
same,max response,[2],-2.07%
same,outcome,[3],inactive
same,Potency,[4],inactive
same,max response,[5],1.48%
same,max response,[6],18%
same,max response,[7],0.765%
same,Potency,[8],inactive
Cc1ccc(S(=O)(=O)N[C@@H](Cc2ccccc2)C(=O)CCl)cc1,outcome,[17],inactive
same,outcome,[9],inactive
same,outcome,[10],inactive
same,outcome,[11],inactive
same,outcome,[12],inactive
same,outcome,[13],inactive
same,outcome,[14],inactive
same,max response,[6],11.5%
NC(=O)c1cccc(N)c1,outcome,[17],inactive
same,outcome,[9],inactive
same,outcome,[10],inactive
same,outcome,[11],inactive
same,outcome,[12],inactive
same,outcome,[13],inactive
same,outcome,[14],inactive
same,max response,[6],25.5%
CC(=O)CC(c1ccccc1)c1c(O)c2ccccc2oc1=O (stereo not given),max response,[2],-0.925%
same,outcome,[3],inactive
same,max response,[5],12%
same,max response,[7],0.884%
same,Potency,[8],inactive
CCN(CC)CCn1c(=O)c(Cc2ccc(OC)cc2)nc2ccccc21,outcome,[15],inactive
same,outcome,[16],inactive
same,outcome,[17],inactive
same,outcome,[9],inactive
same,outcome,[10],inactive
same,outcome,[11],inactive
same,outcome,[12],inactive
same,outcome,[13],inactive
same,outcome,[14],inactive
same,max response,[6],-7.99%
CC(=O)Oc1ccccc1C(=O)Nc1ncc([N+](=O)[O-])s1,max response,[2],-4.4%
same,outcome,[3],inactive
same,Potency,[7],28.2 µM (active)
O=C(N[C@H](CO)[C@H](O)c1ccc([N+](=O)[O-])cc1)C(Cl)Cl,activation,[1],2.18% and 1.42%
same,max response,[2],0.618% and -1.35%
same,outcome,[3],inactive
same,Potency,[4],inactive
same,max response,[5],3.1% and 1.36%
same,max response,[6],-4.26% and -6.91%
same,max response,[7],-6.51% and -1.46%
same,Potency,[8],inactive
